In the library only some 12% were active in any assay of this set; here they are far more common.
G9a block – blocks human histone lysine methyltransferase G9a | Potency, µM (series often up to 102 µM), inactives show at the top dose activity, negative = inhibition, most hits filed as inhibitors | AID 504332 | Q96KQ7 | G9a H3K9 monomethylation, AlphaScreen, 2 h | 8.8% of 350,000 active; also: potency is read from the fitted curve at half-maximal effect; % is scaled to controls: 0 for no effect and ±100 for the full control effect; nearly all actives have a fitted effect of over 75% in size
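G9a (20 nM) was preincubated 15 min with compound, then reacted 2 h at room temperature with 500 nM biotin-H3K9 peptide and 20 µM SAM. Monomethyl-H3K9 detected by AlphaScreen using anti-H3K9me1 antibody.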
JMJD2A Tudor – inhibitors of human JMJD2A Tudor domain; O75164; AlphaScreen JMJD2A-Tudor / H3K4me3 peptide binding; Potency, µM (titrated, usually from 114 µM), for inactives: at the highest dose activity change, negative = inhibition, actives largely listed as inhibitors; 4.4% of 390,000 active; AID 504339; also: potency is read from the fitted curve at half-maximal effect; % is scaled to controls: 0 for no effect and ±100 for the full control effect; nearly all actives have a fitted effect of over 50% in size
BAZ2B inh – blocks human BAZ2B; Q9UIF8; 4.4% of 360,000 active; AlphaScreen BAZ2B-H3K14Ac peptide displacement; Potency, µM (series often up to 114 µM), inactives show top-dose activity change, negative = inhibition, hits mostly inhibitors; also: potency is read from the fitted curve at half-maximal effect; % is scaled to controls: 0 for no effect and ±100 for the full control effect; nearly all actives have a fitted effect of over 60% in size
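BAZ2B 50 nM plus b-H3(5-23)K14Ac 50 nM, PBS pH 7.4/0.01% Tween-20, 30 min RT; compound added (max 110 uM), 30 min RT; streptavidin donor/Ni-chelate acceptor beads 10 ug/mL final, 20 min dark; AlphaScreen read.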
HP1b chromo inh – blocks HP1-beta chromodomain binding to methylated histone tails; P83916; AlphaScreen HP1-beta / biotin-H3K9me3 peptide binding; Potency, µM (series often up to 114 µM), for inactives: at the top dose activity change, negative = inhibition, hits mostly inhibitors; 0.56% of 390,000 active; AID 540317; also: potency is read from the fitted curve at half-maximal effect; nearly all actives have a fitted effect of over 70% in size
Target sequence (P83916 whole entry, looked up): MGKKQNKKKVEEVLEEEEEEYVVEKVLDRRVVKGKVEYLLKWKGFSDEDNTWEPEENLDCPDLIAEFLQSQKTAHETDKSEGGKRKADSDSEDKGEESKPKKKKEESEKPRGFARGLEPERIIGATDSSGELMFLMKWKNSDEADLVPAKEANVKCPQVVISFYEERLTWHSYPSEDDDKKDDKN
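AlphaScreen: HP1-beta (50 nM) preformed 30 min with biotin-H3(1-18)K9me3 peptide (50 nM) in PBS pH 7.4, 0.01% Tween-20. Compound added for 30 min at RT, then streptavidin donor/nickel chelate acceptor beads (10 ug/mL) for 30 min.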
PLK1 PBD block – blocks phosphopeptide binding to human PLK1 polo-box domain; AID 720504; Plk1 PBD binding of FITC phosphopeptide, fluorescence polarization; P53350; 2.8% of 360,000 active; Potency, µM, without a hit: max response, negative = inhibition, most hits filed as inhibitors; also: potency is read from the fitted curve at half-maximal effect; series mostly up to about 57 µM; % is scaled to controls: 0 for no effect and ±100 for the full control effect; nearly all actives have a fitted effect of over 65% in size
PI5P4Ka inh – inhibitors of human PI5P4K alpha. PI5P4Kalpha enzyme, ADP-Glo luminescence, 60 min; hits give low values. P48426. max response, %. 1.2% of 330,000 active; active = max response of -50% or lower; inconclusive = between -30% and -50%; inactive = -30% or higher; also: value at the top dose of about 77 µM; % is scaled to controls: 0 for no effect and ±100 for the full control effect
Target sequence (P48426 whole entry, looked up): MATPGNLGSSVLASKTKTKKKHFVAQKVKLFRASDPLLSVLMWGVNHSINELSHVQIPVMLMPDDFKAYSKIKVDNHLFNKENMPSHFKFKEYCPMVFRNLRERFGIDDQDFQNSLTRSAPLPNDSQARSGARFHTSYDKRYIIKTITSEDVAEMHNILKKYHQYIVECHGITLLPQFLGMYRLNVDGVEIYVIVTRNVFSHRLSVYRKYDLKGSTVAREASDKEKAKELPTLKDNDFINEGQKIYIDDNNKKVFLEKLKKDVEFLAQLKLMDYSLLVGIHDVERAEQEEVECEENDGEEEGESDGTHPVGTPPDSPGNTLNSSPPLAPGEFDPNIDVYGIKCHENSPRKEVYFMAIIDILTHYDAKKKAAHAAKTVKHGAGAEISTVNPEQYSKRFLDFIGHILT
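Compounds were pin-transferred onto PI5P4Kalpha and substrate in HEPES pH 7.4 buffer with EGTA, CHAPS and 5% DMSO. ATP (5 microM final) started the reaction, which ran 60 minutes at room temperature before ADP-Glo detection.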
The depositor's hits bear a star; ? = inconclusive; . = no result shown; [ ] = another dose, or the depositor's remark. Unless noted, calls follow the shape of the dose curve; as a rule, active = well fitted curve in the direction sought with a large enough effect; inconclusive = small, poorly fitted or top-dose-only effect, or another doubt; inactive = no such curve, though single readings can be large; an effect the other way counts as inactive or inconclusive.

SMILES	G9a block	JMJD2A Tudor	BAZ2B inh	HP1b chromo inh	PLK1 PBD block	PI5P4Ka inh
COc1ccc(C(=O)C(OC(=O)CNC(=O)c2ccco2)c2ccccc2)cc1 (configuration not stated)	50µM*	-16%	-38%[57.1 µM]	8%	-4%	-14
COc1ccc(CCNS(=O)(=O)CCNC(=O)c2ccc3c(c2)OCO3)cc1	8%[0.501 µM]	-10%	-4%	24%	3%	5
CCc1nnc(NC(=O)CN2CCN(C3CCCCC3)CC2)s1	10µM*	7.1µM*	?	-19%	-8%	.
CC(=O)Nc1ccc(C(=O)CCl)cc1	-1%[0.501 µM]	-32%	?	65%	5.3µM*	2
O=C(c1ccccc1)N1N=C(c2ccccc2)CC1c1ccccc1O (configuration not stated)	?	11µM*	?	?	3.4µM*	-26
Cc1oc(-c2ccccc2F)nc1Cn1c(SCc2ccccc2F)nc2ccncc21	13µM*	?	?	-1%	.	.
CCCCNc1c(-c2cccc(-c3cc(C(C)=O)cs3)c2)nc2cc(C)ccn12	5%[2.33 µM]	?	28µM*	-8%	-21%	-1
Nc1nc(Nc2cccc(Cl)c2)nc(NCCO)c1[N+](=O)[O-]	?	-26%	-27%	?	-6%	-63*
CN(C)c1ccc(CNC(=O)/C=C/[C@H]2O[C@@H](n3ccc(=O)[nH]c3=O)[C@H](O)[C@@H]2O)cc1	.	.	.	.	-4%	-3
Cc1ccc(CN2CCN(/N=C/c3cc([N+](=O)[O-])ccc3Cl)CC2)cc1	?	35µM*	32µM*	?	-3%	-7
CC(C)Oc1ccccc1C1CC(=O)Nc2cc3c(cc21)OCCO3 (configuration not stated)	-9%[59 µM]	?	50µM*	-11%	-7%	.
C/C(N)=C(/C#N)C(=O)CSc1cc(Cl)ccc1Cl	?	-7%	-18%	28%	-7%	0
COC(=O)[C@@H]1CC[C@H](C)[C@@H](c2ccc(C)cc2)N1C(=O)c1ccc(/C=N/O[C@@H](C)CN2CCCCc3nc(C)c(C)cc32)cc1	32µM*	.	19%	.	.	.
CCN(CC)c1ccc(NC(=O)c2cc(C)nc3c2c(C)nn3-c2cccc(F)c2)c(C)c1	-30%[59 µM]	-12%	4%[57.1 µM]	8%	.	.
CN(CC(=O)N1CCN(Cc2ccccc2)CC1)S(=O)(=O)c1ccc(F)cc1	.	-13%	6%	19%	2%	0
COc1ccc(NS(=O)(=O)c2cc(-c3cnc(C4CC4)o3)ccc2C)cc1	50µM*	?	?	0%[57 µM]	-3%	3
COc1ccc2[nH]c(C)c(CCNC(=S)Nc3cccc(C)c3C)c2c1	?	56µM*	35µM*	?	0%	0
COc1cc(/C=C2/N=C(C3CCCCC3)OC2=O)cc(OC)c1OC	-47%[59 µM]	?	15%	60%	-20%	-2
CCOc1cc(/C=C\[N+](=O)[O-])ccc1OCC(=O)N1CCOCC1	10µM*	6%	0%	9%	21µM*	-18
Cc1cc(C)nc(SCCC(=O)N(C)C)n1	8.9µM*	?	-1%	39%	?	-2
COC(=O)c1cc(C(=O)OC)cc(N2C(=O)CC(Sc3nc(C)cc(C)n3)C2=O)c1 (configuration not stated)	?	-17%	-11%	53%	-14%	5
COc1ccc(Cl)cc1S(=O)(=O)N1CCN(Cc2ccc3c(c2)OCO3)CC1	-2%[12.7 µM]	-31%	-28%	9%	-7%	.
COc1cc(OC)c(OC)cc1/C=N/NC(=O)c1cc(-c2cccn2C)n[nH]1	-43%[59 µM]	15%	-28%	28%	-3%	3
CC(C)(C)NC(=O)NC(=O)COc1ccc(Br)cc1Br	1%[59 µM]	12%	7%	68%	0%	0
CCCCN(CCCC)CCNC(=O)CSCc1ccc(C)cc1	3.5µM*	6.3µM*	50µM*	-32%	-17%	-8
SMILES	G9a block	JMJD2A Tudor	BAZ2B inh	HP1b chromo inh	PLK1 PBD block	PI5P4Ka inh
O=C(O)c1cccc(S(=O)(=O)Nc2cccc(S(=O)(=O)N3CCCC3)c2)c1	22%[59 µM]	-15%	-6%	29%	-4%	6
O=C(COC(=O)c1ccccn1)c1cccc(Br)c1	.	13µM*	18µM*	19%	-14%	-12
CCCN1CCN(C(=O)c2ccccc2-c2nc3ccccc3s2)CC1	40µM*	-24%	-31%	23%	-27%	3
C[n+]1cccc(C(=O)Nc2ccccc2)c1	?	-3%	-1%	50%	2%	0
COc1ccc(C(=O)NNC(=O)C2=NN(c3ccccc3)C(=O)CC2)cc1	.	-11%	7%	68%	-18%	0
O=C(Nc1ccccc1)N1CC[C@@]2(CCCN(C(=O)c3cc(C(F)(F)F)cc(C(F)(F)F)c3)C2)C1	12%[12.7 µM]	.	.	.	.	.
O=S(=O)(c1ccccc1)N1CCC2(CCCN(c3ccccn3)C2)CC1	5%[12.7 µM]	.	.	.	.	.
CC(=O)Nc1ccc2c(O)cc(S(=O)(=O)O)cc2c1	.	?	.	?	-27%	-22
O=C(Nc1ccc(F)cc1)Nc1cc(S(=O)(=O)N2CCOCC2)ccc1N1CCCC1	35µM*	-15%	?	16%	-5%	4
O=C(O)c1ccc(/C=C2/SC(=S)N(Cc3ccccc3)C2=O)cc1	?	?	?	2%	?	5
CC1=C(C(=O)OCc2ccccc2)C(c2ccc(Cl)cc2Cl)NC(=O)N1CCCCCC(=O)O (configuration not stated)	?	-29%	?	10%	-25%	?
O=S(=O)(Nc1cccc2cccnc12)c1cccc2ccccc12	.	-16%	.	34%	.	.
Cc1cc(C)cc(Oc2nc3c(c(=O)n(C)c(=O)n3C)n2Cc2ccc(F)cc2)c1	5%[59 µM]	8%	-1%	26%	.	.
Cc1noc(C)c1C(=O)N1CCC2(CCN(Cc3cc(C(F)(F)F)cc(C(F)(F)F)c3)CC2)CC1	30%[12.7 µM]	.	.	.	.	.

Screening results as filed in PubChem.
